Source: PubChem BioAssay
In the library only some 4.4% were active in any assay of this set; here they are far more common.
Mot1-301 SUMO: SUMOylation pathway inhibition by Mot1-301 growth rescue. hit rate 1% among 320,000. S. cerevisiae Mot1-301 growth rescue, ATP luminescence, 38.5C; percent above DMSO median, 100 means doubled. growth rescue, % at 18.8 µM;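 active means every valid replicate shows activation above 250% relative to neutral control wells; inactive means the rest, any valid replicate at or below 250%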;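 further: OY570 slx delta 5 strain wells were the positive control but not used for scaling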
tim23-1 inh: tim23-1 yeast growth inhibition; AID 463212; inhibition, % at 20 µM; hit rate 1.3% among 330,000; S. cerevisiae tim23-1 growth, BacTiter-Glo luminescence, 24 h;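 active means growth inhibition of the mutant yeast at or above 50%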;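 further: temperature-sensitive mutant grown at 25 °C; plate controls were DMSO-treated mutant yeast for no effect and medium wells lacking yeast for full effect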
tim10-1 inh: growth inhibitors of tim10-1 mutant yeast; hit rate 2.2% among 330,000; inhibition, % at 20 µM; S. cerevisiae tim10-1 ts strain growth, BacTiter-Glo, 24 h;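 active means inhibition of at least 40%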;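 further: mutant grown at 25 °C; 0% = DMSO wells with yeast and 100% = wells holding no yeast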
PfHsp90 yeast 2: growth inhibition of yeast expressing Plasmodium Hsp90; S. cerevisiae expressing PfHsp90, BacTiter-Glo ATP, 48 h; yeast lacking PDR1 and PDR3 efflux regulators; inhibition, % at 9.4 µM; hit rate 0.32% among 310,000;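 active means every replicate shows inhibition above about 80%, whatever the replicate mean, limit read from the data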;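 further: 0% = DMSO neutral controls and 100% = 20 µM radicicol positive controls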
TIM10 inh: growth inhibitors of TIM10 yeast strain. S. cerevisiae TIM10 strain growth, BacTiter-Glo luminescence, 24 h. inhibition, % at 10 µM. hit rate 1.4% among 330,000;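 active means inhibition of 40% or more at the single tested concentration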;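 further: wild-type TIM10 isogenic control strain grown at permissive 25 °C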
tim10 confirm: TIM10 yeast growth inhibition, confirmed. shares compounds with TIM10 inh. S. cerevisiae tim10 strain growth, BacTiter-Glo luminescence, 24 h. inhibition, % at 10 µM. hit rate 63% among 4,600. AID 463215;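 active means inhibition of yeast growth at or above a set limit in either of two replicates at 10 µM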;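 further: this counterscreen used the strain with wild-type TIM10; 0% = yeast with DMSO and 100% = medium wells lacking yeast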
Numbers without * were called inactive.

Screening CCOc1ccccc1NC(=O)Nn1cnnc1 returned Mot1-301 SUMO -7, tim23-1 inh 16, tim10-1 inh 8, PfHsp90 yeast 2 -2 and TIM10 inh 4.
Screening O=C(NCCS(=O)(=O)N1CCN(Cc2ccccc2)CC1)c1ccccc1 returned Mot1-301 SUMO 6, tim23-1 inh 9, tim10-1 inh 8 and TIM10 inh 2.
CN(C)C(CNC(=O)c1ccc(C2SCCS2)cc1)c1ccccc1 (stereo unspecified) was read as Mot1-301 SUMO -11, tim23-1 inh 23, tim10-1 inh 17, PfHsp90 yeast 2 -1 and TIM10 inh 3.
For CCn1c(CNc2cccc(Cl)c2)nnc1SCc1ccccc1 the results were Mot1-301 SUMO 17, tim23-1 inh 44, tim10-1 inh 39, PfHsp90 yeast 2 13, TIM10 inh 41* and tim10 confirm 49*.
For CC(C)C1N=C(c2ccc3c(c2)OCO3)CC(c2ccccc2O)N1 (stereo unspecified) the results were Mot1-301 SUMO 0, tim23-1 inh 15, tim10-1 inh 16, PfHsp90 yeast 2 -4 and TIM10 inh 19.
`CC(C)NC(=S)NC(c1ccccc1)(c1ccccc1)c1ccccc1` gave Mot1-301 SUMO 25, tim23-1 inh 44, tim10-1 inh 34, PfHsp90 yeast 2 -6, TIM10 inh 45* and tim10 confirm 49*.
`CNC(=O)CSc1nnc(-c2ccccn2)n1Cc1ccco1` gave Mot1-301 SUMO -6, tim23-1 inh 5, tim10-1 inh 21, PfHsp90 yeast 2 -5 and TIM10 inh -1.
COc1ccc(N2C(=O)CC(N3CCC(O)(c4ccc(Br)cc4)CC3)C2=O)cc1 (stereo unspecified) was read as Mot1-301 SUMO 15, tim23-1 inh 5, tim10-1 inh 25 and TIM10 inh -4.
`C/C(=N\NC(=S)NCc1ccccc1)c1ccc2ccccc2c1` gave Mot1-301 SUMO -4, tim23-1 inh 44, tim10-1 inh 39, PfHsp90 yeast 2 -41, TIM10 inh 54* and tim10 confirm -12.
Screening COc1ccc(-c2cc3nc(-c4ccccc4)cc(N4CCCC(O)C4)n3n2)cc1 (stereo unspecified) returned Mot1-301 SUMO -1, tim23-1 inh 26, tim10-1 inh 40, PfHsp90 yeast 2 -33, TIM10 inh 42* and tim10 confirm 34*.
Cc1ccc(N=Nc2c(C)[nH][nH]c2=O)c(C)c1 was read as Mot1-301 SUMO -2, tim23-1 inh 18, tim10-1 inh 36, PfHsp90 yeast 2 -37 and TIM10 inh -4.
For FC(F)(F)c1nnc(-c2ccccc2)nc1Sc1ccccc1 the results were Mot1-301 SUMO 2, tim23-1 inh 43, tim10-1 inh 36, PfHsp90 yeast 2 2, TIM10 inh 45* and tim10 confirm 22.
`CC(=O)Nc1ccc(NC(=O)CSCc2ccccc2Cl)cc1` gave Mot1-301 SUMO -3, tim23-1 inh 14, tim10-1 inh 14, PfHsp90 yeast 2 -4 and TIM10 inh 19.
For CCc1cccc(N=c2c([N+](=O)[O-])nn(-c3ccc(Cl)cc3)n2O)c1 the results were Mot1-301 SUMO 23, tim23-1 inh 34, tim10-1 inh 34, PfHsp90 yeast 2 1, TIM10 inh 46* and tim10 confirm 30.
CCc1nc2c(cnn2-c2ccc(Cl)cc2)c(=O)n1-c1ccc(OC)cc1 was read as tim23-1 inh 6, tim10-1 inh 6, PfHsp90 yeast 2 -3, TIM10 inh 42* and tim10 confirm 16.
Screening CCOc1cc(C=O)c(Br)cc1OC1CCCC1 returned Mot1-301 SUMO -6, tim23-1 inh -17, tim10-1 inh 28, PfHsp90 yeast 2 15, TIM10 inh 40* and tim10 confirm 19.
Screening CC(=O)c1cccc(NCC(=O)Nc2cccc(S(=O)(=O)N3CCCCC3)c2)c1 returned Mot1-301 SUMO -33, tim23-1 inh 17, tim10-1 inh 12, PfHsp90 yeast 2 -3 and TIM10 inh 15.
For O=[N+]([O-])c1cccc(C(=Nc2ccccc2)NO)c1 the results were tim23-1 inh 7, tim10-1 inh -3, PfHsp90 yeast 2 2 and TIM10 inh 6.
For CCOC(=O)N1CCN(C(=O)c2ccc3c(c2)sc2nc(-c4ccc(OC)cc4)cn23)CC1 the results were Mot1-301 SUMO 19, tim23-1 inh 16, tim10-1 inh 18, PfHsp90 yeast 2 -18, TIM10 inh 50* and tim10 confirm 44*.
For O=C(O)c1ccc(COc2ccc(/C=N/NC(=O)c3cccs3)cc2)cc1 the results were Mot1-301 SUMO 4, tim23-1 inh 16, tim10-1 inh 11, PfHsp90 yeast 2 -3 and TIM10 inh 2.
For N#CCCCCn1ccc(NC(=O)c2ccc(Cl)cc2O)n1 the results were Mot1-301 SUMO -10, tim23-1 inh 21, tim10-1 inh 4, PfHsp90 yeast 2 2 and TIM10 inh 4.
Screening Cc1ccc(NC(=O)CN2c3cccc4cccc(c34)S2(=O)=O)cc1 returned Mot1-301 SUMO -1, tim23-1 inh 21, tim10-1 inh 0, PfHsp90 yeast 2 -15 and TIM10 inh 3.
Screening Cc1ccsc1C(=O)N1CCN(C(=O)c2ccco2)CC1 returned Mot1-301 SUMO 0, tim23-1 inh 10, tim10-1 inh -2, PfHsp90 yeast 2 5 and TIM10 inh 6.
For O=[N+]([O-])c1cc(Cl)cc(/C=N\Nc2ccccn2)c1O the results were Mot1-301 SUMO 10, tim23-1 inh 44, tim10-1 inh 16, TIM10 inh 41* and tim10 confirm 28.
`CCCCCN(C(=O)CCC(=O)OCC(=O)Nc1cccc(SC)c1)c1c(N)n(CCCC)c(=O)[nH]c1=O` gave Mot1-301 SUMO 184, tim23-1 inh 11, tim10-1 inh 12, PfHsp90 yeast 2 -43 and TIM10 inh 8.
`CSc1nc2sc3c(c2c(=S)[nH]1)CC(C)(C)OC3` gave Mot1-301 SUMO 266, tim23-1 inh 40, tim10-1 inh 37, PfHsp90 yeast 2 -24, TIM10 inh 43* and tim10 confirm 44*.
For N#CCC(=O)Nc1ccc(C(=O)NNC(=O)c2ccccc2-n2cccc2)cc1 the results were Mot1-301 SUMO 8, tim23-1 inh -1, tim10-1 inh 4 and TIM10 inh 9.
`O=C(Nc1cnn(Cc2ccc(Cl)c(Cl)c2)c1)C12CC3CC(CC(C3)C1)C2` gave Mot1-301 SUMO -10, tim23-1 inh 22, tim10-1 inh 36, PfHsp90 yeast 2 24, TIM10 inh 56* and tim10 confirm 43*.
